Assay results taken from PubChem BioAssay AID602364 (National Center for Advancing Translational Sciences (NCATS), 2012).
Inconclusive results are not listed. Active and inactive are the calls of the source. The call rests on the fitted dose curve; in most records, active means well fitted inhibition curve with a large enough effect; inconclusive means small, poorly fitted or top-dose-only effect; inactive means flat fitted curve, though single readings scatter.

molecular target: Luciferin 4-monooxygenase (Photinus pyralis) (UniProt P08659); experiment: FLuc inhibitory activity for the follow-up compounds in a biochemical assay with 1mM ATP; conditions: purified P. pyralis luciferase, luminescence; series mostly up to 57.5 µM
Excerpt: NCGC Assay Overview: Firefly (Photinus pyralis) luciferase is one of the most commonly used transcriptional reporters. It is considered one of the more dynamically responsive reporters - that is, responsive to changes in reporter transcription - as it requires no post-translational modifications and is enzymatically active directly after protein synthesis (Wood, 1998). With no endogenous expression in mammalian cells and without the requirement of external excitation, it offers very little background signal, thus generally providing excellent signal to background for most assays. Previous profiling work to determine the prevalence of compounds that affect FLuc enzymatic activity (PubChem AID 411) identified that ~3% of the MLSMR library (then at ~72K) inhibited FLuc. […] Of the compounds identified in this profile that inhibited FLuc, 151 compounds were selected for further analysis, in an effort to better understand their mode of inhibiting FLuc. The assay described here was to determine the activity of the compounds in a FLuc assay that contained a KM concentration of D-luciferin and a high concentration (1mM) of ATP.
NCGC Assay Protocol Summary: Reagents: 50mM Tris acetate, pH 7.5; 10mM Mg acetate; 10uM D-luciferin (Sigma #L9504); 1mM ATP; 0.01% Tween-20; 0.05% BSA; 10nM P. pyralis luciferase (Sigma #L9506) Control compounds used were two known firefly luciferase inhibitors (3-(5-(3-chlorophenyl)-1,2,4-oxadiazol-3-yl)benzoic acid and 5-(2-fluorophenyl)-3-phenyl-1,2,4-oxadiazole), and DMSO. Three microliters containing firefly luciferase substrates in buffer (final concentrations: 50mM Tris acetate, pH 7.5, 10mM Mg acetate, 0.01% Tween-20, 0.05% BSA, 10uM D-luciferin, 1mM ATP) are dispensed into each well of a Greiner white, solid-bottom 1536-well format plate using a flying reagent dispenser (FRD). These assay plates were then treated with 23nL of compound or DMSO using a Kalypsys pin tool, which allows for delivery of a 12-point intraplate titration of each compound to the assay plate (quantitative HTS), with a final compound concentrations ranging from approximately ~60uM to 0.3nM. One microliter of firefly luciferase in […] Tris-acetate buffer was then delivered by FRD to each well for a final enzyme concentration of 10nM. Luciferase activity was then measured using a ViewLux CCD imager (PerkinElmer), with an average exposure time of 2-30 seconds (2X binning, medium/high gain).

Luciferin 4-monooxygenase (Photinus pyralis), sequence (P08659 whole entry, looked up): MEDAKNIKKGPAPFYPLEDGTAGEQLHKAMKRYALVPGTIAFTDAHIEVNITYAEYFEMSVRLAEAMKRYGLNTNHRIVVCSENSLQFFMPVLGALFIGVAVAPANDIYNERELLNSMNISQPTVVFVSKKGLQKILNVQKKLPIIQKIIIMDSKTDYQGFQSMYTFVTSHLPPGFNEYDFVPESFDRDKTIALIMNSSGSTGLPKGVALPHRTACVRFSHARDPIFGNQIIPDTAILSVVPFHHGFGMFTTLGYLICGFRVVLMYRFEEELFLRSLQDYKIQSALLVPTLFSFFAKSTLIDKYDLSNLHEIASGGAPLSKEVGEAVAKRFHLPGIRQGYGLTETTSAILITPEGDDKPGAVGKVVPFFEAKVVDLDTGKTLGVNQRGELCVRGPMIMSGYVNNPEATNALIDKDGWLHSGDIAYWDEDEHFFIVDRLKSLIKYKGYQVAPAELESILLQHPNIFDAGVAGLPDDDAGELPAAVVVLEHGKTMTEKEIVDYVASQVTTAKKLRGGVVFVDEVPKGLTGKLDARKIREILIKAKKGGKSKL

Structure (SMILES) | Potency
Cc1ccc(C(=O)O/N=C(\N)c2ccccn2)cc1 | 0.0073 µM (active)
COc1ccccc1C(=O)Nc1ccc(C(=O)O)cc1 | inactive
COc1ccc(C(=O)Nc2nc3ccc(OC)cc3s2)cc1 | 5.8 µM (active)
O=C(O)c1cccc(NC(=O)c2ccc(S(=O)(=O)c3ccccc3)cc2)c1 | 11.6 µM (active)
O=C(Nc1ccccc1-c1nc2ccccc2s1)c1cccnc1 | 36.6 µM (active)
O=C(O)c1ccc(NC(=O)c2ccccc2NC(=O)c2ccccc2Cl)cc1 | inactive
CC(C)Oc1ccc(C(=O)Nc2ccc(-c3nc4ccccc4s3)cc2)cc1 | inactive
Cc1ccc2nc(-c3ccc(NC(=O)CN4CCN(C(=O)c5ccco5)CC4)cc3)sc2c1 | 4.11 µM (active)
O=C(Nc1cccc(-c2nc3ccccc3s2)c1)C1=COCCO1 | 25.9 µM (active)
Nc1ccccc1-c1nc2ccccc2s1 | 2.91 µM (active)
O=C(Nc1cccc(-c2nc3ccccc3s2)c1)c1cc(-n2cnnc2)ccc1Cl | 9.19 µM (active)
Cc1ccc2sc(-c3ccc(NC(=O)c4cc(-n5cnnc5)ccc4Cl)cc3)nc2c1 | 1.63 µM (active)
Cc1ccc(C(=O)Nc2cccc(C(=O)O)c2)cc1S(=O)(=O)N1CCCCC1 | 0.291 µM (active)
CCOc1ccc(C(=O)Nc2cccc(C(=O)O)c2)cc1Cl | 0.58 µM (active)
O=S(=O)(c1ccc(-c2nc3ccccc3s2)cc1)N1CCCC1 | 0.919 µM (active)
COc1cc(C(=O)Nc2cc(C)c(O)c(-c3nc4ccccc4s3)c2)cc(OC)c1OC | inactive
O=C(Nc1ccccc1C(=O)O)c1cccc(S(=O)(=O)N2CCCC2)c1 | 16.3 µM (active)
CCOc1ccc2nc(NC(=O)c3ccccc3)sc2c1 | 0.0919 µM (active)
O=C(Nc1ccccc1C(=O)O)c1cccc(NC(=O)c2ccco2)c1 | 18.3 µM (active)
CN=c1scc(-c2ccccc2F)n1/N=C/c1ccc[nH]1 | 0.058 µM (active)

Structure (SMILES) | Potency
O=C(Cc1ccccc1)Nc1ccccc1C(=O)Nc1ccc(C(=O)O)cc1 | inactive
COc1ccc2nc(NC(=O)c3cnccn3)sc2c1 | 0.517 µM (active)
COc1ccc(Br)cc1C(=O)Nc1ccc(C(=O)O)cc1 | inactive
Cc1ccc(C(=O)O/N=C(\N)c2ccccn2)c(Cl)c1 | 0.0046 µM (active)
O=C(O)c1cccc(NC(=O)c2ccc(Cl)c(S(=O)(=O)N3CCCCCC3)c2)c1 | 0.366 µM (active)
Cc1c(NC(=O)C(C)(C)C)cccc1-c1nc2ccccc2s1 | 25.9 µM (active)
Nc1ccc(-c2nc3ccc(N)cc3s2)cc1 | 0.103 µM (active)
O=C(Nc1ccccc1C(=O)O)c1cc(S(=O)(=O)Nc2ccccc2)ccc1Cl | inactive
Cc1c(NC(=O)c2cc(-n3cnnc3)ccc2Cl)cccc1-c1nc2ccccc2s1 | 2.91 µM (active)
COc1cccc(OC)c1C(=O)Nc1cccc(C(=O)Nc2cccc(C(=O)O)c2)c1 | 4.61 µM (active)
O=C(Nc1ccccc1C(=O)O)c1cc(S(=O)(=O)NCc2ccccc2)ccc1Cl | inactive
COc1ccc(C(=O)Nc2ccccc2C(=O)Nc2ccc(C(=O)O)cc2)cc1 | 18.3 µM (active)
O=C(Cc1ccccc1)Nc1ccc(C(=O)Nc2ccccc2C(=O)O)cc1 | 20.6 µM (active)
CCOc1ccc2nc(NC(=O)c3ccccn3)sc2c1 | 0.13 µM (active)
COc1ccc(-c2nc3ccccc3s2)cc1O | 0.0259 µM (active)
COc1ccc2nc(NC(=O)C3CCN(S(=O)(=O)c4cccnc4)CC3)sc2c1 | inactive
O=C(Nc1ccccc1C(=O)O)c1ccc(NC(=O)C2CCCO2)cc1 (stereo not given) | 20.6 µM (active)
CCn1c(C)nc2cc(-c3nc4n(n3)Cc3ccccc3-4)ccc21 | 0.0326 µM (active)
COc1ccc2nc(NC(=O)c3ccc(S(=O)(=O)N4CCCC(C)C4)cc3)sc2c1 (stereo not given) | inactive
COc1cc(OC)cc(-c2nc3ccccc3s2)c1 | 4.11 µM (active)
